The OligoGym collection
Also: reference of the scale not given here.

What follows are sequences tested against TMEM117 (assay: pooled miR-30 sensor sort-seq; sequence = guide strand). Conditions: shRNA.
Work on ATTTACATCAACATCTCCCATG yielded a sensor-assay potency score (higher = more potent) of -0.907.
Work on TAGTAGATTCGTTCAACTGTGA yielded a sensor-assay potency score (higher = more potent) of 0.105.
In the case of TTAATCGGAGCAACTGACCAAA, the sensor-assay potency score (higher = more potent) is reported as -0.0675.
TTTGTCTTGATTCTCCATGCGT showed a sensor-assay potency score (higher = more potent) of -0.0154.
TATTACTGAATTTTGCATCTGT gave a sensor-assay potency score (higher = more potent) of 1.08.
TATCAGTGACCATCCAAGCTGT gave a sensor-assay potency score (higher = more potent) of -0.461.
TTGAACATCAGATACATGGGTC was tested, and the sensor-assay potency score (higher = more potent) was 0.48.
Work on TTGAAGTCAGACCTGATGCAAA yielded a sensor-assay potency score (higher = more potent) of -0.838.
With TACATCAACATCTCCCATGAAA the sensor-assay potency score (higher = more potent) was -1.02.
TTGTCTTGATTCTCCATGCGTG gave a sensor-assay potency score (higher = more potent) of -0.601.
TTAGTGTGATTGGACCTCCATT showed a sensor-assay potency score (higher = more potent) of -1.69.
With TTTCACTGTATATATCTTCTGC the sensor-assay potency score (higher = more potent) was -0.0324.

Each sequence was assayed against TMEM130 in the same assay as above. Conditions: shRNA.
For TAGAGAAACAAGGCGGTCTTGA, the sensor-assay potency score (higher = more potent) was 0.529.
TTGCCAGTAAGCACCAGCGGGG showed a sensor-assay potency score (higher = more potent) of -1.3.
TATGTGTACAACCTTTAGTTAT gave a sensor-assay potency score (higher = more potent) of -1.54.
